CYP2C19 inh – blocks human cytochrome P450 2C19. P33261. CYP2C19 Supersomes, luciferin-H EGE luminescence, 30 min. inhibition, % at 5 µM. 21% of 96,000 active. AID 778;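 active means CYP2C19 inhibition above a set limit at 5 µM in the primary screen, cut at about 50% in these data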;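 further: plate controls were negative control wells for no effect and 2.5 mM tranylcypromine positive control for full effect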
Target sequence (P33261 whole entry, looked up): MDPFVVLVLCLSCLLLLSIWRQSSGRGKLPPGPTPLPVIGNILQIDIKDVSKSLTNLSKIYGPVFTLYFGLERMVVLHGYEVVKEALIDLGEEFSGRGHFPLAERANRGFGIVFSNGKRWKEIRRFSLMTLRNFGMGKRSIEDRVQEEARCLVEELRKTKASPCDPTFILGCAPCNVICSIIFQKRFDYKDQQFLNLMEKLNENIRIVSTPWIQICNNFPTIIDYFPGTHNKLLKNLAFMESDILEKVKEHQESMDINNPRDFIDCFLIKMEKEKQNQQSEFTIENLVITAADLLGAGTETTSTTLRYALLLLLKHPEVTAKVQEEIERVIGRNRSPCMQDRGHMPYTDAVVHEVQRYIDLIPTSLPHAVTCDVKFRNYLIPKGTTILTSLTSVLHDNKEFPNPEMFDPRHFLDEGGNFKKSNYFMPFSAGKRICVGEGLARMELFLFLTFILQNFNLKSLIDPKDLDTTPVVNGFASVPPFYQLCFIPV
PLK1 kinase inh – blocks human PLK1 kinase activity. inhibition, % at 10 µM. P53350. AID 619. 0.53% of 97,000 active. recombinant PLK1 kinase, TR-FRET peptide phosphorylation;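 active means inhibition of 50% or more in the single-concentration screen; inactive means inhibition below 50%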;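 further: 0% = DMSO max control and 100% = H-89 dihydrochloride min control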
CYP2C19 activ – activators of human cytochrome P450 2C19. P33261. recombinant CYP2C19, luciferin-H EGE luminescence; active compounds read high; 0 = fully inhibited enzyme, 1 = untreated enzyme. activation factor at 5 µM. 96,000 tested, under 10 active. AID 1025;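 active means activation factor of at least 2 at 5 µM in the primary screen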;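 further: 0 = wells with 2.5 mM tranylcypromine and 1 = vehicle-only wells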
CYP2C9 inhib – inhibitors of human CYP2C9; P11712; CYP2C9 Supersomes, luciferin-H conversion, luminescence; inhibition, % at 5 µM; 20% of 96,000 active; AID 777;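 active means blocking of liver enzyme CYP2C9 beyond about 50% at 5 µM, limit read from the data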
PLK1 PBD inh – inhibitors of human Plk1 polo box domain binding. P53350. Plk1 PBD phosphopeptide binding, fluorescence polarization. inhibition, %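 (tested at about 20 µM)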. 0.13% of 97,000 active. AID 693; in the data active means inhibition above about 34%, passing the limit was not always enough
CYP2C9 activ – increases human cytochrome P450 2C9 activity; 1.4% of 96,000 active; recombinant CYP2C9, luciferin-H conversion, luminescence; active compounds read high; factor 1 = untreated enzyme, 0 = blocked; activation factor at 5 µM; P11712;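 active means activation factor of 2 or more for CYP2C9 at a 5 µM dose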;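 further: 0 = sulfaphenazole-blocked wells and 1 = vehicle-only wells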
The depositor's hits bear a star. An excerpt weighted towards active compounds, which were near 28% of everything screened.

O=C(NC1CCCCCC1)c1cccs1 was read as CYP2C19 inh 35, PLK1 kinase inh -16, CYP2C19 activ 0.7, CYP2C9 inhib 21, PLK1 PBD inh 14 and CYP2C9 activ 0.8.
For COC(=O)c1ccc2c(=O)[nH]c(CN3c4ccccc4CC3C)nc2c1 (stereo not given) the results were CYP2C19 inh 22, PLK1 kinase inh -7, CYP2C19 activ 0.8, CYP2C9 inhib 82*, PLK1 PBD inh 36 and CYP2C9 activ 0.2.
CCc1[nH]c(=O)c(C#N)c2c1CSC(C)(C)C2 was read as PLK1 kinase inh -8 and PLK1 PBD inh 17.
For Cc1noc(C)c1S(=O)(=O)N(CC(=O)N1CCCC1)c1ccc(C(C)C)cc1 the results were CYP2C19 inh 40, PLK1 kinase inh -16, CYP2C19 activ 0.6, CYP2C9 inhib 22, PLK1 PBD inh -7 and CYP2C9 activ 0.8.
Cc1nc(-c2cccc(S(=O)(=O)N3CCCC(C)C3)c2)cs1 (stereo not given) was read as CYP2C19 inh 14, PLK1 kinase inh -4, CYP2C19 activ 0.9, CYP2C9 inhib 28, PLK1 PBD inh -6 and CYP2C9 activ 0.7.
For CC(C)c1nc(NCc2ccccc2)c(C#N)c2c1CCCC2 the results were CYP2C19 inh -8, PLK1 kinase inh -10, CYP2C19 activ 1.1, CYP2C9 inhib 36, PLK1 PBD inh -7 and CYP2C9 activ 0.6.
Screening CCOc1ccc(CC(=O)NNC(=S)NC2CCCCC2)cc1OCC returned PLK1 kinase inh -7 and PLK1 PBD inh 9.
`COc1ccc(-n2c(COc3cccc4ccccc34)nnc2SCC#N)cc1` gave PLK1 kinase inh -8 and PLK1 PBD inh -10.
CCOC(=O)C(C(=O)Nc1nccs1)C1CCCCC1 (stereo not given) was read as CYP2C19 inh 69*, PLK1 kinase inh -12, CYP2C19 activ 0.3, CYP2C9 inhib 77*, PLK1 PBD inh 6 and CYP2C9 activ 0.2.
`Cc1ccc(SCC(=O)NCC(C)C)cc1` gave CYP2C19 inh 75*, CYP2C19 activ 0.3, CYP2C9 inhib 50* and CYP2C9 activ 0.5.
Screening O=C(Nc1cccc(Cl)c1)N(CCCN1CCOCC1)Cc1ccccc1F returned CYP2C19 inh 28, PLK1 kinase inh -17, CYP2C19 activ 0.7, CYP2C9 inhib 65*, PLK1 PBD inh 11 and CYP2C9 activ 0.3.
Screening Cc1cc(Cl)cc2c1NC(=O)[C@]21[C@@H]2C(=O)N(Cc3ccccc3)C(=O)[C@@H]2[C@@H]2CCCN21 returned CYP2C19 inh 18, PLK1 kinase inh -16, CYP2C19 activ 0.8, CYP2C9 inhib 32, PLK1 PBD inh -29 and CYP2C9 activ 0.7.
For CC(C)Cc1[nH]c(=O)c(C#N)c2c1COC(C)(C)C2 the results were CYP2C19 inh 46, PLK1 kinase inh -3, CYP2C19 activ 0.5, CYP2C9 inhib -10, PLK1 PBD inh 17 and CYP2C9 activ 1.1.
Screening O=C(CCSCCC(=O)NCCN1CCOCC1)NCCN1CCOCC1 returned CYP2C19 inh -7, PLK1 kinase inh -9, CYP2C19 activ 1.1, CYP2C9 inhib 84*, PLK1 PBD inh 5 and CYP2C9 activ 0.2.
CCCCSc1nnc(-c2cc3c(C(F)(F)F)nn(C)c3s2)n1C was read as CYP2C19 inh 2, PLK1 kinase inh -6, CYP2C19 activ 1, CYP2C9 inhib -99, PLK1 PBD inh -16 and CYP2C9 activ 2*.
`CC(=O)Nc1ccc(SCC(=O)c2cc(C)n(C)c2C)cc1` gave CYP2C19 inh 79*, PLK1 kinase inh -8, CYP2C19 activ 0.2, CYP2C9 inhib 41, PLK1 PBD inh -10 and CYP2C9 activ 0.6.
CCOC(=O)C(C(=O)Nc1cccc(C)c1)C1CCCCC1 (stereo not given) was read as CYP2C19 inh 82*, PLK1 kinase inh -9, CYP2C19 activ 0.2, CYP2C9 inhib 55*, PLK1 PBD inh -32 and CYP2C9 activ 0.4.
Screening CSC1=NCCN1C(=O)c1c(F)cccc1F returned CYP2C19 inh 11, PLK1 kinase inh -11, CYP2C19 activ 0.9, CYP2C9 inhib 10, PLK1 PBD inh -17 and CYP2C9 activ 0.9.
`CCn1c(SC/C=C/c2ccccc2)nnc1-c1cccs1` gave CYP2C19 inh 99*, PLK1 kinase inh -12, CYP2C19 activ 0, CYP2C9 inhib 82*, PLK1 PBD inh -18 and CYP2C9 activ 0.2.
COc1ccc(-c2nc(CS(=O)CC(=O)NCCCN3CCCC3)c(C)o2)cc1OC (stereo not given) was read as CYP2C19 inh 5, PLK1 kinase inh -11, CYP2C19 activ 1, CYP2C9 inhib -3, PLK1 PBD inh 9 and CYP2C9 activ 1.
`Cc1ccc(C(=O)COC(=O)CNS(=O)(=O)c2ccccc2)cc1[N+](=O)[O-]` gave CYP2C19 inh 6, PLK1 kinase inh 2, CYP2C19 activ 0.9, CYP2C9 inhib -5, PLK1 PBD inh 33 and CYP2C9 activ 1.1.
Screening COc1ccc(S(=O)(=O)NCCCCNS(=O)(=O)c2ccc(OC)cc2)cc1 returned CYP2C19 inh 24, PLK1 kinase inh -21, CYP2C19 activ 0.8, CYP2C9 inhib -28, PLK1 PBD inh -3 and CYP2C9 activ 1.3.
O=C1NNC(=O)C2C3C=CC(C4CC34)C12 (stereo not given) was read as CYP2C19 inh 4, PLK1 kinase inh -1, CYP2C19 activ 1, CYP2C9 inhib 2, PLK1 PBD inh -10 and CYP2C9 activ 1.
`Cc1ccc(C(=O)N2CCN(c3ccccc3)CC2)cc1C` gave CYP2C19 inh 69*, CYP2C19 activ 0.3, CYP2C9 inhib -47 and CYP2C9 activ 1.5.
`O=C1OC(c2ccc(Cl)cc2)/C(=C(/O)c2ccccc2)C1=O` (stereo not given) gave CYP2C19 inh -7, PLK1 kinase inh -15, CYP2C19 activ 1.1, CYP2C9 inhib 53*, PLK1 PBD inh -8 and CYP2C9 activ 0.5.
Screening Cc1ccc(Cn2nnc3c(=O)n(Cc4cccc(C)c4)cnc32)cc1 returned CYP2C19 inh 34, PLK1 kinase inh -4, CYP2C19 activ 0.7, CYP2C9 inhib -106, PLK1 PBD inh -2 and CYP2C9 activ 2.1*.
`O=C(c1ccc2c(=O)n3c(nc2c1)CCCCC3)N1CCN(C(c2ccccc2)c2ccccc2)CC1` gave CYP2C19 inh 53*, PLK1 kinase inh -3, CYP2C19 activ 0.5, CYP2C9 inhib 62*, PLK1 PBD inh 17 and CYP2C9 activ 0.4.
`CC1=C(C(=O)OC(C)C)C(C)NC(=O)N1` (stereo not given) gave CYP2C19 inh 2, PLK1 kinase inh -5, CYP2C19 activ 1, CYP2C9 inhib 5, PLK1 PBD inh -2 and CYP2C9 activ 1.
For CSc1nc(-c2ccccc2)nc(N2CCCC2)c1C(C)=O the results were CYP2C19 inh 6, PLK1 kinase inh -14, CYP2C19 activ 0.9, CYP2C9 inhib 25, PLK1 PBD inh 1 and CYP2C9 activ 0.8.
CC(=O)Nc1ccc2c(c1)C(=O)c1ccccc1C2=O was read as CYP2C19 inh 30, PLK1 kinase inh -5, CYP2C19 activ 0.7, CYP2C9 inhib 63*, PLK1 PBD inh 25 and CYP2C9 activ 0.4.
For Cc1ccc2c(c1)NC(=O)C(CC(=O)N(C)Cc1ccccc1)O2 (stereo not given) the results were CYP2C19 inh 38, PLK1 kinase inh -5, CYP2C19 activ 0.6, CYP2C9 inhib -8, PLK1 PBD inh 9 and CYP2C9 activ 1.1.
